Results as given in PubChem BioAssay (Tox21).
A number with no mark means an inactive call. Results filed as inconclusive are left out. Entries that show only a call come without a potency. The source made the active and inactive calls. Unless noted, calls come from the whole dose curve; as a rule, active = well fitted curve in the direction sought with a large enough effect in the repeat runs; inconclusive = weak or mixed curves; inactive = no such curve, though single readings can be large; an effect the other way counts as inactive or inconclusive.

Assays:
[1] = qHTS assay to identify small molecule antagonists of the estrogen receptor alpha (ER-alpha) signaling pathway using the BG1 cell line in the presence of 0.1 nM 17-beta-estradiol - cell viability counter screen (AID 1259241); note: nearly all actives have a fitted effect of over 40% in size
Method in brief: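 Live-cell protease activity (CellTiter-Fluor fluorescence, 30 min) was read in the same wells after VM7Luc4E2 cells had been exposed to compounds with 0.1 nM 17beta-estradiol for 22 hr at 37C.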

[2] = qHTS assay to identify small molecule antagonists of the androgen receptor (AR) signaling pathway using the MDA cell line in the presence of 0.5 nM R1881 - cell viability counter screen (AID 1259242); note: nearly all actives have a fitted effect of over 45% in size
Method in brief: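 Live-cell protease activity was measured by CellTiter-Fluor fluorescence after 30 min. Before that, MDA-kb2 MMTV-luciferase cells had 16 hr at 37C without CO2, exposed to test compounds and 0.5 nM R1881 final.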

[3] = qHTS assay to identify small molecule HDAC inhibitors - cell viability counter screen (AID 1259365); note: series mostly up to about 92 µM; nearly all actives have a fitted effect of over 50% in size
Method in brief: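 HCT-116 (wild type), 1,500 cells/well, overnight 37C/5% CO2; compound in DMSO 2hr; CellTiter-Glo 30min RT; luminescence read.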

[4] = qHTS assay to identify small molecule agonists of the sonic hedgehog signaling (Shh) pathway - cell viability counter screen (AID 1259366); note: nearly all actives have a fitted effect of over 50% in size
Method in brief: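 CellTiter-Fluor fluorescence read-out, 1 hr at 37C, added after 23hr compound exposure. Cells: 3T3 Gli1-Luc, an NIH/3T3 clone with stably integrated Gli1-Luc reporter, plated 4hr before compound.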

[5] = qHTS assay to identify small molecule antagonists of the sonic hedgehog signaling (Shh) pathway - cell viability counter screen (AID 1259367); note: nearly all actives have a fitted effect of over 55% in size
Method in brief: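 Fluorescence read-out (CellTiter-Fluor, 1 hr at 37C) taken after 23 hr compound treatment of 3T3 Gli1-Luc cells stimulated with conditioned medium. Cells were seeded at 2,000 per well and pre-incubated 4 hr.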

[6] = qHTS assay to identify small molecule antagonists of the sonic hedgehog signaling (Shh) pathway (AID 1259369; calls by dose curve; note: nearly all actives have a fitted effect of over 45% in size)
Method in brief: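 Antagonist mode: compound added to 3T3 Gli1-Luc cells followed by conditioned-medium stimulation, 24 h at 37 C, 5% CO2. Inhibition taken as loss of Gli1-driven luciferase luminescence.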

[7] = target: Estrogen receptor beta (Homo sapiens) (UniProt Q92731); experiment: qHTS assay to identify small molecule agonists of the estrogen receptor beta (ER-beta) signaling pathway (AID 1259377; active = well fitted activation curve with a large enough effect in the signal ratio in the repeat runs, not every such curve was filed as active; the % refers to the signal ratio)
Chain of Estrogen receptor beta (Homo sapiens) (Q92731 whole entry, looked up): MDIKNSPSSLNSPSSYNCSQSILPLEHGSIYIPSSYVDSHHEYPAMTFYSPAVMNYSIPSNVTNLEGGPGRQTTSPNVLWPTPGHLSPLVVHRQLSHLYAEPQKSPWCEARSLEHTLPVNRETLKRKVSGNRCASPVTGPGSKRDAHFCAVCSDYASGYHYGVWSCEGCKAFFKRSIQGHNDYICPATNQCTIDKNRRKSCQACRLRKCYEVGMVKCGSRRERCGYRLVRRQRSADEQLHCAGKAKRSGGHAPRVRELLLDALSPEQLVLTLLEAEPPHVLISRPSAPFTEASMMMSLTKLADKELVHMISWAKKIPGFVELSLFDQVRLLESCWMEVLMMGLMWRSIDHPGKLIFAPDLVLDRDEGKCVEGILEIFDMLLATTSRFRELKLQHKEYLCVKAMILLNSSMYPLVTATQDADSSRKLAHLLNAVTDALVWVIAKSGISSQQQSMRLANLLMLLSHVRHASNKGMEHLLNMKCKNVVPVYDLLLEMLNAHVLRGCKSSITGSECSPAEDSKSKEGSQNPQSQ
Method in brief: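 Beta-lactamase reporter readout: fluorescence of LiveBLAzer B/G FRET substrate after 2 h at room temperature, following 16 h compound treatment of ER-beta-UAS-bla HEK293T cells at 37C in 2% charcoal-stripped FBS medium.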

[8] = target: Estrogen receptor beta (Homo sapiens) (UniProt Q92731); experiment: qHTS assay to identify small molecule antagonists of the estrogen receptor beta (ER-beta) signaling pathway (AID 1259378; active = well fitted inhibition curve with a large enough effect in the signal ratio in the repeat runs, not every such curve was filed as active; the % refers to the signal ratio)
Method in brief: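 ER-beta-UAS-bla HEK293T cells in 2% charcoal-stripped FBS medium treated with compound plus 1nM final 17-beta-estradiol for 16 hr at 37C. Beta-lactamase reporter read by FRET substrate fluorescence after 2 hours at room temperature.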

[9] = qHTS assay to identify small molecule agonists of the androgen receptor (AR) signaling pathway in the presence of an antagonist - cell viability counter screen (AID 1259379);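 note: MDA-kb2 human breast cancer cells carrying an MMTV luciferase reporter; series mostly up to about 92 µM; nearly all actives have a fitted effect of over 25% in size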
Method in brief: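 Cytotoxicity counter-screen run in the same wells as the nilutamide-challenged (3.0 µM final) AR agonist assay in MDA-kb2 cells. Compounds tested at 15 concentrations for 16 h, 37 °C without CO2; CellTiter-Fluor fluorescence read.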

[10] = qHTS assay to identify small molecule agonists of the estrogen receptor beta (ER-beta) signaling pathway - cell viability counter screen (AID 1259380); note: nearly all actives have a fitted effect of over 30% in size
Method in brief: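 Cell viability counter screen: CellTiter-Glo luminescence (30 min, room temperature) measured in the same wells as the beta-lactamase readout, after 16 hr compound exposure at 37C of ER-beta-bla HEK293T cells in 2% charcoal-stripped FBS medium.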

[11] = target: Androgen receptor (Homo sapiens) (UniProt P10275); experiment: qHTS assay to identify small molecule agonists of the androgen receptor (AR) signaling pathway in the presence of an antagonist (AID 1259381; calls by dose curve; note: nearly all actives have a fitted effect of over 15% in size)
Chain of Androgen receptor (Homo sapiens) (P10275 whole entry, looked up): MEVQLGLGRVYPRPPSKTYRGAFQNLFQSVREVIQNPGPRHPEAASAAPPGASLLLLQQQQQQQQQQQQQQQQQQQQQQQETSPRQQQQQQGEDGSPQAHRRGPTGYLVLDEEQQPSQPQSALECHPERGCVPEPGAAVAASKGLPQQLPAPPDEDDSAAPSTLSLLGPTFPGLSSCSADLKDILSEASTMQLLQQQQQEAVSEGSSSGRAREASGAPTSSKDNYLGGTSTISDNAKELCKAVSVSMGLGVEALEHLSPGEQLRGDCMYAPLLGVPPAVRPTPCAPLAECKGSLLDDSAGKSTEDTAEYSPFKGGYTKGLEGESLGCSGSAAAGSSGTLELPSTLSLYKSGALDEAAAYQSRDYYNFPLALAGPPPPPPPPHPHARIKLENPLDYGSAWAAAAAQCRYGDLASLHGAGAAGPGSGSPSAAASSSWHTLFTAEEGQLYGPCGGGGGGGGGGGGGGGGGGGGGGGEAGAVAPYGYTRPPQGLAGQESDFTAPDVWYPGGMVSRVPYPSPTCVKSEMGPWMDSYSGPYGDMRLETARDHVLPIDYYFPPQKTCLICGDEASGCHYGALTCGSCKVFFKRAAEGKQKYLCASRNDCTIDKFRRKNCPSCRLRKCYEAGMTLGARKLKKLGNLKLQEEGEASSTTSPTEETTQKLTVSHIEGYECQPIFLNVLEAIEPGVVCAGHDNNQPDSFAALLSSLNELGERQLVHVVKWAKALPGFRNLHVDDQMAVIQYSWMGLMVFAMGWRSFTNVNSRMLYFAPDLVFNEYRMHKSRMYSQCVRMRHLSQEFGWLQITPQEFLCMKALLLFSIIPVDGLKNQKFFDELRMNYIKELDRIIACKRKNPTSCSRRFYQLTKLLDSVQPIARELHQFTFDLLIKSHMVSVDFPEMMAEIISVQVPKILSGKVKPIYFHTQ
Method in brief: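 Agonist-mode confirmation run against 3.0 uM final nilutamide: compounds titrated at 15 concentrations onto MDA-kb2 MMTV-luciferase reporter cells. Luminescence measured with ONE-Glo following 16 hr incubation, 37C, 0% CO2.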

[12] = qHTS assay to identify small molecule antagonists of the estrogen receptor beta (ER-beta) signaling pathway - cell viability counter screen (AID 1259382); note: series mostly up to about 92 µM; nearly all actives have a fitted effect of over 55% in size
Method in brief: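 Cytotoxicity was measured in the same wells by CellTiter-Glo luminescence after 30 min at room temperature. Cells were ER-beta-bla HEK293T in charcoal-stripped serum, given compound together with 1 nM E2 and incubated 16 h at 37C.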

[13] = qHTS assay to identify small molecule agonists or antagonists of the thyroid stimulating hormone receptor (TSHR) signaling pathway - wild type cell line counter screen (AID 1259384; calls by dose curve)
Method in brief: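 Wild-type Hek293 cells, 800/well, 18 h at 37C, then compound with Ro20-1724 for 30 min RT. cAMP by HTRF (cAMP-d2/anti-cAMP cryptate), 1 h RT, fluorescence read. 15 concentrations, triplicates.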

[14] = target: Estrogen receptor (Homo sapiens) (UniProt P03372); experiment: qHTS assay to identify small molecule antagonists of the estrogen receptor alpha (ER-alpha) signaling pathway using the BG1 cell line in the presence of 0.1 nM 17-beta-estradiol (AID 1259244); note: nearly all actives have a fitted effect of over 50% in size
Chain of Estrogen receptor (Homo sapiens) (P03372 whole entry, looked up): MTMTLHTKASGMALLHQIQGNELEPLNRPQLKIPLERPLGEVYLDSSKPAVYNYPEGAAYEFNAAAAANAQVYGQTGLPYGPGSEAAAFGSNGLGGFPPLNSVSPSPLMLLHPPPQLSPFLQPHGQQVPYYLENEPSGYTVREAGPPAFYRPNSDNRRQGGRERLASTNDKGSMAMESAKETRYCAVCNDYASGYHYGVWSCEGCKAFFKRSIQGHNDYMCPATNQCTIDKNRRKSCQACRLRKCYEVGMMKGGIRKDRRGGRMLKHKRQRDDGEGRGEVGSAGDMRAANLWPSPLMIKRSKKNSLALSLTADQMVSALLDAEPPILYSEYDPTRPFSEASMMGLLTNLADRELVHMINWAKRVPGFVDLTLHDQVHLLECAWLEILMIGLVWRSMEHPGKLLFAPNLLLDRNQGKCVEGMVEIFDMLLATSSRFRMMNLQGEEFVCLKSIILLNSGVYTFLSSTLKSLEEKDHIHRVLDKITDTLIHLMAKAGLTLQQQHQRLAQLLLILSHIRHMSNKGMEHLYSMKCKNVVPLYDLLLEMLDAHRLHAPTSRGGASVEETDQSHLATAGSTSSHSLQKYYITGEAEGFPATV
Method in brief: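 Luciferase luminescence (ONE-Glo, 30 min at room temperature) was read after 22 hr at 37C exposure to compounds plus 17beta-estradiol at 0.1 nM final. Cells were VM7Luc4E2 with endogenous ER-alpha and an ERE-driven luciferase, pre-cultured 5 days in hormone-depleted medium.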

[15] = qHTS assay to identify small molecule phospholipidosis (PLD) inducers (AID 1259344; active = well fitted curve in the direction sought with a large enough effect; an effect the other way counts as inactive or inconclusive)
Method in brief: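 Read-out is LipidTOX Red fluorescence (ex 595/em 615) imaged in HepG2 cells after 24 h compound exposure at 37 C, with Hoechst nuclear counterstain (ex 352/em 461) allowing per-cell normalisation.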

[16] = qHTS assay to identify small molecule HDAC inhibitors (AID 1259364); note: nearly all actives have a fitted effect of over 45% in size; note: potency is the fitted concentration of half-maximal effect; for activity change, negative = inhibition: top concentration of the series differs between compounds
Method in brief: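 Luminescence read after 30 min room-temperature HDAC-Glo incubation measures cellular class I/II HDAC activity. Compounds were applied for 2 hr at 37 C to HCT-116 wild-type cells seeded the day before.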

[17] = qHTS assay to identify small molecule agonists of the sonic hedgehog signaling (Shh) pathway (AID 1259368; calls by dose curve;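 note: NIH/3T3-derived 3T3Gli1-Luc cells carrying a stable Gli1-driven firefly luciferase reporter; series mostly up to about 92 µM; nearly all actives have a fitted effect of over 15% in size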)
Method in brief: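 Luminescence was read after 30 min at room temperature with luciferase reagent. Before that, 3T3Gli1-Luc cells (NIH/3T3 clone, stable Gli1-Luc reporter; 2,000/well) were exposed to compounds for 24 hr at 37C, 5% CO2, compounds being added 4 hr post-plating.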

[18] = target: Estrogen receptor (Homo sapiens) (UniProt P03372); experiment: qHTS assay to identify small molecule agonists of the estrogen receptor alpha (ER-alpha) signaling pathway in the presence of an antagonist (AID 1259383; calls by dose curve; note: top concentration of the series differs between compounds; nearly all actives have a fitted effect of over 15% in size)
Method in brief: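 Agonist-mode confirmation run in the presence of 10.0nM (final) ICI-182,780 antagonist. The reporter was ERE-driven luciferase in VM7Luc4E2 cells, grown in charcoal-stripped serum. Cells were exposed to 15-concentration compound series for 22hr, then ONE-Glo luminescence was read.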

c1ccc(SCCSc2ccccc2)cc1
outcome [1]: inactive
outcome [2]: inactive
outcome [3]: inactive
Potency [4]: inactive
outcome [5]: inactive
Potency [6]: inactive
outcome [7]: inactive
Potency [8]: inactive
Potency [9]: inactive
Potency [10]: inactive
Potency [11]: inactive
Potency [12]: inactive
outcome [13]: inactive

Cn1ccc2cc3c(cc21)CCN3C(=O)Nc1cccnc1
activity change, negative = cytotoxicity [1]: -4.26% [at 19 µM]
viability change, negative = cytotoxic [2]: -1.94% [at 19 µM]
activity change, negative = inhibition [14]: 76.4% [at 19 µM]
Potency [15]: inactive
Potency [16]: 11.6 µM (active)
activity change, negative = cytotoxicity [3]: -0.0806% [at 19 µM]
viability change, negative = cytotoxic [4]: 4.12% [at 19 µM]
viability change, negative = cytotoxic [5]: 4.69% [at 19 µM]
activity change [17]: 11% [at 18.9 µM, hits give high values]
activity change, negative = inhibition [6]: 1.03% [at 19 µM]
activation [7]: -2.3% [at 19 µM]
activity change, negative = cytotoxicity [9]: 2.26% [at 19 µM]
activity change, negative = cytotoxicity [12]: -14.8% [at 19 µM]
activation [18]: 12% [at 19 µM]
cAMP activity change [13]: -0.339% [at 18.9 µM]

CC(C=O)Cc1ccc(C(C)C)cc1 (configuration not stated)
outcome [1]: inactive
outcome [2]: inactive
Potency [16]: inactive
outcome [3]: inactive
Potency [4]: inactive
outcome [5]: inactive
Potency [17]: inactive
Potency [6]: inactive
outcome [7]: inactive
Potency [8]: inactive
Potency [9]: inactive
Potency [10]: inactive
Potency [12]: inactive
outcome [13]: inactive

C=C(C)[C@@H]1CCC2=CC(=O)C[C@@H](C)[C@]2(C)C1
outcome [1]: inactive
outcome [2]: inactive
outcome [14]: inactive
Potency [16]: inactive
outcome [3]: inactive
Potency [4]: inactive
outcome [5]: inactive
Potency [17]: inactive
Potency [8]: inactive
Potency [9]: inactive
Potency [10]: inactive
Potency [12]: inactive
Potency [18]: inactive
outcome [13]: inactive

NC(=O)CCCCC1CCSS1 (configuration not stated)
outcome [1]: inactive
outcome [2]: inactive
outcome [14]: inactive
Potency [15]: inactive
Potency [16]: inactive
Potency [4]: inactive
outcome [5]: inactive
Potency [17]: inactive
Potency [9]: inactive
Potency [10]: inactive
Potency [12]: inactive
Potency [18]: inactive
outcome [13]: inactive

CC(C)(C)N(CCO)CCO
outcome [1]: inactive
outcome [2]: inactive
outcome [14]: inactive
Potency [16]: inactive
outcome [3]: inactive
Potency [4]: inactive
outcome [5]: inactive
Potency [17]: inactive
Potency [6]: inactive
outcome [7]: inactive
Potency [9]: inactive
Potency [10]: inactive
Potency [12]: inactive
Potency [18]: inactive
outcome [13]: inactive

C=C(C)C1CC=C(C)C(O)C1 (configuration not stated)
outcome [1]: inactive
outcome [2]: inactive
outcome [14]: inactive
Potency [16]: inactive
outcome [3]: inactive
Potency [4]: inactive
outcome [5]: inactive
Potency [17]: inactive
Potency [6]: inactive
Potency [9]: inactive
Potency [10]: inactive
Potency [12]: inactive
Potency [18]: inactive
outcome [13]: inactive

CCCCN(CCO)CCO
outcome [1]: inactive
outcome [2]: inactive
outcome [14]: inactive
Potency [16]: inactive
outcome [3]: inactive
Potency [4]: inactive
outcome [5]: inactive
Potency [17]: inactive
Potency [6]: inactive
outcome [7]: inactive
Potency [9]: inactive
Potency [10]: inactive
Potency [12]: inactive
Potency [18]: inactive

COCc1ccc(COC)cc1
outcome [1]: inactive
outcome [2]: inactive
outcome [14]: inactive
Potency [16]: inactive
outcome [3]: inactive
Potency [4]: inactive
outcome [5]: inactive
Potency [17]: inactive
Potency [6]: inactive
outcome [7]: inactive
Potency [8]: inactive
Potency [9]: inactive
Potency [10]: inactive
Potency [12]: inactive
Potency [18]: inactive

Cc1cc(C)cc(OCC2CNC(=O)O2)c1 (configuration not stated)
outcome [1]: inactive
outcome [2]: inactive
outcome [14]: inactive
Potency [15]: inactive
Potency [16]: inactive
outcome [3]: inactive
Potency [4]: inactive
outcome [5]: inactive
Potency [17]: inactive
Potency [9]: inactive
Potency [10]: inactive
Potency [12]: inactive
Potency [18]: inactive
outcome [13]: inactive

NC(=O)c1ncn([C@@H]2O[C@H](CO)[C@@H](O)[C@H]2O)c1N
outcome [1]: inactive
outcome [2]: inactive
outcome [14]: inactive
Potency [15]: inactive
Potency [16]: inactive
outcome [3]: inactive
Potency [4]: inactive
outcome [5]: inactive
Potency [17]: inactive
Potency [6]: inactive
Potency [9]: inactive
Potency [10]: inactive
Potency [12]: inactive
Potency [18]: inactive
outcome [13]: inactive

CCCCCCCCCCCCCCCCCCOCC(O)CO (configuration not stated)
outcome [1]: inactive
outcome [2]: inactive
outcome [14]: inactive
Potency [15]: inactive
Potency [16]: inactive
outcome [3]: inactive
Potency [4]: inactive
outcome [5]: inactive
Potency [17]: inactive
Potency [6]: inactive
outcome [7]: inactive
Potency [9]: inactive
Potency [12]: inactive
Potency [18]: inactive
outcome [13]: inactive

CCC(=O)c1cccc(Cl)c1
outcome [1]: inactive
outcome [2]: inactive
Potency [16]: inactive
outcome [3]: inactive
Potency [4]: inactive
outcome [5]: inactive
Potency [17]: inactive
Potency [6]: inactive
Potency [9]: inactive
Potency [10]: inactive
Potency [12]: inactive
outcome [13]: inactive

COC(=O)CCCCCCCCC(=O)OC
outcome [1]: inactive
outcome [2]: inactive
outcome [14]: inactive
Potency [16]: inactive
outcome [3]: inactive
Potency [4]: inactive
outcome [5]: inactive
Potency [17]: inactive
Potency [6]: inactive
Potency [9]: inactive
Potency [10]: inactive
Potency [12]: inactive
Potency [18]: inactive
outcome [13]: inactive

CCCCCCCCCCCCI
outcome [1]: inactive
outcome [2]: inactive
Potency [16]: inactive
outcome [3]: inactive
Potency [4]: inactive
outcome [5]: inactive
Potency [17]: inactive
Potency [9]: inactive
Potency [12]: inactive
outcome [13]: inactive
